Here are results for 97 compounds from ChEMBL document CHEMBL3988442, “University of Dundee, Small-Polar-MMV Screening Library” (2021).

Among all 48,000 compounds or so, about 13,000 (27%) showed an effect of 50% or more. Some of the results follow.

The assay has as its system Wolbachia pipientis. Put plainly: Anti-Wolbachia Cell-Based Screen. The class given is functional. Set-up: scale not given: in the data most compounds retested in dose-response had high values. The settings on record: 5 µM.
As to `c1cncc(-c2nnc([C@H]3CCN(CC4CCCCC4)C3)o2)c1`, the “Percent Effect” value was found to be 11.75%. With `CCn1nc2c(cc1=O)CN(CCOc1ccc(C#N)cc1)CC2`, the “Percent Effect” value is 2.029%. With `CNC(=O)N1CCc2cc(C(=O)NCC3CC3)c(NC(C)C)nc2CC1`, the “Percent Effect” value is recorded as 0.2326%.

For the compound `CSCCc1ccc(NC(=O)NC(C)Cn2cncn2)cc1` (configuration not stated), the “Percent Effect” value is -13.08%. For `CN(Cc1ccccc1)c1ccc(C(F)(F)F)cn1` the value was 3.007%.

Turning to `Cc1cc(C(=O)N2CCN[C@H](C)C2)c2ccc(F)cc2n1`, the “Percent Effect” value is reported as 95.19%. The value for `Cc1ccc(C(=O)N2CC[C@@H]3CN(C4CCOCC4)CCO[C@@H]3C2)o1.O=C(O)C(F)(F)F` was 105.9%; that for `O=C1CCN(C(=O)CCc2ccc(Cl)cc2Cl)CCN1` was 106.4%.

Consider `CC(OCCCNC(=O)c1cccnc1O)c1ccccc1` (configuration not stated), for which the “Percent Effect” value turned out to be 95.41%.

As to `c1ccc2sc(NCC3(N4CCOCC4)CCSC3)nc2c1` (configuration not stated), the “Percent Effect” value is 0.766%. The value for `COC(=O)c1cc(OCC2CCC2)cc(C(=O)N[C@H]2CC[C@H](O)CC2)c1` was -10.19%; that for `Cn1cc(C(=O)Nc2cc(F)ccc2OCC2CCCO2)ccc1=O` (configuration not stated) was 100.3%. As to `Cc1nc(-c2ccc(CC(=O)N3CCNC(=O)C3)cc2)cs1`, the “Percent Effect” value is recorded as -10.4%. Take `Cc1ccc(Oc2ncccc2CNC2CCOCC2)cn1`: the “Percent Effect” value is listed as -4.901%. For `CC(C)(CN)NS(=O)(=O)c1c(F)cccc1F.Cl`, the “Percent Effect” value is -5.219%. Take `Cc1ccc(CN2CC[C@H]3[C@H]2CCN3S(=O)(=O)C2CC2)s1.O=C(O)C(F)(F)F`: the “Percent Effect” value is -4.175%. Take `Cc1nc(N2CCCC2)nc2c1CCN(Cc1nccn1C)CC2.O=C(O)C(F)(F)F`: the “Percent Effect” value turned out to be 105.6%.

As to `CN1CCOC(CNCc2cnc(C(C)(C)C)s2)C1` (configuration not stated), the “Percent Effect” value turned out to be 83.62%.

As for `COc1ncccc1C(=O)N1CCC(c2nnc(C3CC3)o2)CC1`, the “Percent Effect” value is listed as 16.61%. The value for `CCCC(O)CN1CCC(=O)N(CCOC)Cc2cc3c(cc21)OCO3` (configuration not stated) was 110.9%. Take `O=C(c1ccc2nncn2c1)N1CCSC2(CCCCC2)C1`: the “Percent Effect” value is on record as -6.872%. For the compound `O=C(C1CCOCC1)N1CC[C@@](O)(c2ccccc2)[C@H]2CCCC[C@@H]21`, the “Percent Effect” value is on record as 1.669%. For `CC(C)c1nc(C2CCCN2C(=O)c2nccnc2N)no1` (configuration not stated) the value was -0.7868%; for `CCc1nc2c(N3CCC4(CC3)CC(=O)N(CC)C4)ncnc2o1`, -6.459%.

For the compound `CCN(CC)C(=O)CCNc1cncc(-n2nc(C)cc2C)n1`, the “Percent Effect” value is -4.875%. The value for `COc1ccccc1OCCN1CCC(N2CCNC2=O)CC1` was -7.605%. The value for `O=C(CN1CCCC1c1nc(-c2ccccn2)no1)N1CCNCC1` (configuration not stated) was 2.337%; that for `CCN(Cc1cnc(NCc2ccccc2)nc1)C1CCS(=O)(=O)C1` (configuration not stated) was -2.242%; that for `COC(=O)c1ccc(CN2CCC(c3noc(C)n3)CC2)s1` was 44.67%. The value for `COCCCn1ccc(NC(=O)NCCCn2ccnc2)n1` was 5.848%.

`CCN(CC)S(=O)(=O)NC(C)C(=O)N(C)C` (configuration not stated): the “Percent Effect” value is -9.888%. The value for `COCC(C)(O)CNC(=O)COc1ccccc1OC` (configuration not stated) was 1.741%; that for `CCC(C)NC(=O)N1CCCn2cnc(CO)c2C1` (configuration not stated) was -12.35%; that for `Cc1ncsc1CCC(=O)N1CCCC1c1cccnc1` (configuration not stated) was -20.99%. For `N#Cc1ccc(NCC(=O)Nc2ncn(Cc3cccnc3)n2)cc1` the value was 2.258%. As to `CC1CN(C(=O)c2ccc(C(N)=O)cc2)c2ccc(F)cc2O1` (configuration not stated), the “Percent Effect” value is recorded as -13.6%. For `O=C(NC1CC1)N1CCc2ccc(=O)n(Cc3cccnc3)c2CC1.O=C(O)C(F)(F)F` the value was -14.38%; for `O=C(c1cc(Cl)c2c(c1)OCCO2)N1CCCC(n2cncn2)C1` (configuration not stated), -4.605%; for `CC(C)c1nc(C2CCCN2CC(=O)Nc2nncs2)no1` (configuration not stated), -0.6487%. The value for `Cn1c(CN2CCOCC2)cc(=O)c(O)c1CN1CCOCC1` was 102.7%.

Turning to `CCn1nc(Br)nc1Sc1ccccc1NC(C)=O`, the “Percent Effect” value is on record as 119.4%. The value for `COC1CCN(CCNC(=O)C2CCCCC2)CC1` was -3.467%; that for `CC(C)(C)CC(=O)Nc1ccccc1SCC(N)=O` was 103.7%; that for `Cc1nn(C)c(Oc2cccc(F)c2)c1NC(=O)C1CCCO1` (configuration not stated) was 1.382%.

Regarding `COc1ccnc(N2CCN(C(=O)NCc3ccc(C)s3)CC2)n1`, the “Percent Effect” value was determined as -6.706%. For `CCc1ncc2c(n1)CN(C(=O)c1c(C)[nH]c3c1C(=O)CCC3)C2` the value was 17.5%; for `Cc1nsc(N2CCCN(C(=O)NCc3cccnc3)CC2)n1`, -3.745%.

With `Cc1nc(C)n(CC2CCCN2CC(=O)Nc2ccnn2C(C)C)n1` (configuration not stated), the “Percent Effect” value is on record as -5.093%. The value for `CN(C)c1nc(CNC(=O)NC2COc3ccccc32)cs1` (configuration not stated) was -3.429%; that for `O=S1(=O)C[C@@H]2[C@H](C1)N(Cc1cc(F)cc(F)c1)CCN2CCO` was 1.937%; that for `COCC(C)NC(=O)CCCn1cnc2ccccc2c1=O` (configuration not stated) was 133.1%.

In the case of `COc1cccc2c1ccn2CCC(=O)NCCCC(=O)O`, the “Percent Effect” value is reported as 22.13%. On to `CCn1cc(CN2CCC(c3[nH]ncc3S(C)(=O)=O)C2)cn1` (configuration not stated), for which the “Percent Effect” value is 105.5%. For `CC(Cc1ccc2c(c1)OCO2)c1cn(CCN2CCCC2)nn1` (configuration not stated) the value was 21.75%; for `Cc1nc(CO[C@H]2CN(C(=O)c3cccnc3)[C@@H]3COC[C@H]23)cs1`, -38.06%; for `O=C([C@@H]1CCO[C@@H]2CCN(Cc3ccco3)C[C@H]21)N1CCCCO1`, 1.589%.

As to `Cc1ccc(CN[C@@H]2CO[C@H](CNS(=O)(=O)c3ccccc3)[C@H]2O)cc1`, the “Percent Effect” value is -4.281%. For `N#CC1CCCN(c2nc(-c3ccccc3)nc3c2CCNCC3)C1` (configuration not stated) the value was 6.584%. The value for `Cc1ncnc2c1CCN(C(=O)c1cnccn1)CC2` was 1.422%. For `CN1CC[C@]2(CN(CC3CCOCC3)C[C@H]2c2ccccc2)C1=O.O=C(O)C(F)(F)F` the value was 123.3%. As for `Cc1nn(C)c(C)c1C1CCCN1CCCc1nc2ccccc2o1` (configuration not stated), the “Percent Effect” value was 0.8066%.

For `COC(=O)c1ccc(CNCc2cn(C)nc2C)cc1`, the “Percent Effect” value was determined as 100.4%. For `COCC(NC(=O)NCc1sc(C)nc1C)c1ccco1` (configuration not stated) the value was -12.64%. Turning to `Cc1nc(CN2CCN(c3cncc(Cl)n3)CC2)no1`, the “Percent Effect” value was 85.67%. In the case of `Cc1ccc2[nH]c(=O)cc(C(=O)NCCCn3nccc3C3CC3)c2c1`, the “Percent Effect” value is listed as -8.543%. For `Cc1cnn(CC2CCCN2CCCc2nc3ccccc3o2)c1` (configuration not stated) the value was 11.07%; for `Cc1noc(C)c1CN1CCCC1C(=O)OCc1ccccc1` (configuration not stated), 4.096%. `Cc1ccc2[nH]c(C(=O)NCCCn3ccnn3)c(C)c2c1`: the “Percent Effect” value is listed as -11.21%. The value for `CC(NC(=O)NCCCO)c1ccc(-c2ccncc2)cc1` (configuration not stated) was 6.546%. The value for `Cc1ccc(NC2CCN(C(=O)CCc3ccsc3)CC2)nn1` was 107.5%; that for `COc1ccc([C@@H](C)n2ccnc2-c2cc3n(n2)CCCNC3)cc1` was -13.97%. For `O=C(Cc1ccsc1)N1CCC(n2nc(-c3ccco3)ccc2=O)CC1` the value was -9.761%.

Consider `CC(=O)N1CCCn2nc(CNS(=O)(=O)N3CCCCCC3)cc2C1`, for which the “Percent Effect” value is recorded as -0.4584%. On to `COCCn1c2c(ccc1=O)CCN(C(=O)C1CC=CC1)CC2`, for which the “Percent Effect” value came to 102.1%. The value for `O=C(O)C(F)(F)F.O=C(c1c[nH]cn1)N1CCC(F)(F)C2(CCN(c3cccc(F)c3)C2)C1` (configuration not stated) was -14.3%; that for `CCSCC(C)NCc1ccccc1-n1ccnc1` (configuration not stated) was 26.03%. For `CN(C)C(=O)COCc1nnc2n1CCN(Cc1ccsc1)C2.O=C(O)C(F)(F)F` the value was 3.675%.

With `CCn1nnc2c1C(COC)CN(Cc1ccco1)C2` (configuration not stated), the “Percent Effect” value amounted to 114.9%. For `CCOc1ccc(S(=O)(=O)Nc2cnc(OC)nc2OC)cc1` the value was -50.06%; for `CC(C)(C)C(O)CN1CCN(C(=O)c2cccc3ncccc23)CC1` (configuration not stated), 5.5%. Consider `Cc1nccn1CCN(C)c1nc(-c2cccnc2)nc2c1CCNC2`, for which the “Percent Effect” value is 2.372%.

`Cn1cccc1C(=O)N1CC[C@H]2[C@@H]1CCC(=O)N2c1ccccc1`: the “Percent Effect” value is -9.424%. For `COc1cccc2c1OCCCN(Cc1ncccc1C(=O)O)C2` the value was 13.59%; for `Cc1ccc(CN(CCN(C)C)Cc2ncc[nH]2)s1`, -6.049%; for `Cc1ccc2c(c1)C(NC(=O)C1CCN(S(C)(=O)=O)CC1)CC(C)(C)O2` (configuration not stated), 2.376%. `Cc1cc(C(=O)N2CCCC(c3ccc(C(=O)O)cc3)C2)c(C)o1` (configuration not stated): the “Percent Effect” value worked out at 108.3%. The value for `NC(=O)C1CCCN(C(=O)c2cnc3c(cnn3C3CCCC3)c2)C1` (configuration not stated) was -9.879%; that for `Cc1nnc(CN(Cc2ccc(Cl)c(Cl)c2)C2CC2)o1` was 12.83%. The value for `COCCO[C@H]1CCN(Cc2cnn(C)c2)[C@H]1Cc1cccnc1` was 86.22%; that for `Cc1noc([C@]23COC[C@H]2CN(C(=O)Cc2ccsc2)C3)n1` was 110.7%; that for `NC(=O)C1CCN(CCc2ccc(NCc3cccnc3)cc2)CC1` was -10.11%.

As to `Cc1cn[nH]c1C1CCCCN1C(=O)CCN1CCCCCC1` (configuration not stated), the “Percent Effect” value is reported as -3.23%.

Turning to `CC(C)N1CCC(Cc2cnc(-c3cccc(C(=O)O)c3)cn2)C1` (configuration not stated), the “Percent Effect” value was found to be -8.094%.

As to `Cc1cc(CN2CCC3(CC2)COC(COCC2CC2)C3)no1.O=C(O)C(F)(F)F` (configuration not stated), the “Percent Effect” value stood at 95.48%. For `Cc1cc(C(=O)N2CCCC2c2nc(O)cc(C(C)C)n2)on1` (configuration not stated) the value was 118.7%; for `CCn1cc2c(n1)C(COC)CN(Cc1ccoc1)C2` (configuration not stated), -1.069%; for `Cn1cc(C(=O)Nc2ccc(CN3CCOCC3)cn2)cn1`, -16.87%.
